Bioassay records as filed in PubChem BioAssay.
Mtb hypoxia inh – Mtb hypoxia fluorescent reporter inhibition. AID 1159583. M. tuberculosis hypoxia-regulated fluorescent reporter, fluorescence. fluorescence inhibition, % (no concentration beside the values). 0.1% of 300,000 active; in the data active means fluorescence inhibition mostly above about 23%, no sharp cut-off; inactive means mostly below about 17%
DUSP3 inh – inhibitors of human VHR1 phosphatase (DUSP3). P51452. recombinant VHR phosphatase, pNPP absorbance. inhibition, % at 13.3 µM. 0.52% of 290,000 active; in the data active means inhibition above about 50%
Target sequence (P51452 whole entry, looked up): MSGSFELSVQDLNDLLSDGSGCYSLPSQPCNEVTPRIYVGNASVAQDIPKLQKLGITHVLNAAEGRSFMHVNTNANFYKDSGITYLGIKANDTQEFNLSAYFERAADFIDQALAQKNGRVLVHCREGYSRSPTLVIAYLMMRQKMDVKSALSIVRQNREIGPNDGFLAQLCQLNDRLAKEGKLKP
SSB-PriA inh – blocks PriA binding to SSB C-terminal tail. AlphaScreen SSBct-PriA binding, biotinylated peptide. inhibition, % at 33 µM. 0.6% of 430,000 active; in the data active means inhibition mostly above about 37%, no sharp cut-off; inactive means mostly below about 20%;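 further: plate controls were negative control peptide for no effect and reference peptide for full effect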
PfHsp40 rescue – restores yeast growth despite PfHsp40 toxicity; 0.68% of 340,000 active; S. cerevisiae expressing PfHsp40, growth rescue, ATP luminescence; growth rescue, % at 12.5 µM; in the data active means growth rescue above about 28%, passing the limit was not always enough;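 further: yeast W303a lacking pdr1 and pdr3 grown in galactose medium; growth measured after three days at 30 °C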
Sa RN4220 lethal – S. aureus RN4220 growth inhibition; OD600, 16 h; inhibition, % (concentration not given with the values); 0.33% of 330,000 active; in the data active means inhibition above about 85%;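 further: plate controls were untreated cells for no effect and reference antibiotic for full effect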
Sa ugtP lethal – compounds lethal to S. aureus RN4220 ugtP deletion mutant. OD600 growth, 16 h. growth inhibition, % (test concentration not listed). 0.54% of 330,000 active; in the data active means growth inhibition above about 68%;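 further: plate controls were untreated wells for no effect and antibiotic for full effect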
Starred values were filed as active, the others as inactive. Most compounds without a hit are left out; they make up all but 1.8% or so of the library.

Results for Cc1ccc(SC(CC(=O)c2ccc(F)cc2)C(=O)O)cc1 (stereo unspecified) ?
Mtb hypoxia inh: 10.5; DUSP3 inh: -22.5; SSB-PriA inh: -4.9; PfHsp40 rescue: 1.5; Sa RN4220 lethal: 2.0; Sa ugtP lethal: 2.1

What do the screens show for `O=C(NCc1ccco1)c1cccn1Cc1nc(-c2ccccc2)no1`?
SSB-PriA inh: -5.0

Results for O=C1c2ccccc2NC(c2ccco2)N1O (stereo unspecified) ?
Mtb hypoxia inh: 12.0; DUSP3 inh: 1.8; SSB-PriA inh: -2.0; PfHsp40 rescue: -0.1; Sa RN4220 lethal: -7.0; Sa ugtP lethal: -3.4

What do the screens show for `Oc1ccccc1N=NC(=NNc1ccccc1O)c1ccccc1`?
Mtb hypoxia inh: -0.6; Sa RN4220 lethal: -6.2; Sa ugtP lethal: -29.7

What do the screens show for `O=C(Nc1nc(-c2ccccn2)cs1)c1ccc(F)c(S(=O)(=O)N2CCOCC2)c1`?
Mtb hypoxia inh: 5.6; SSB-PriA inh: 45.4*; PfHsp40 rescue: -1.1; Sa RN4220 lethal: 10.9; Sa ugtP lethal: -5.4

How did CC[C@H](NS(=O)(=O)c1ccc(C)cc1)C(=O)N1CCN(c2ccccn2)CC1 do in these assays?
SSB-PriA inh: -20.0

Results for COc1ccc(-c2cn[nH]c2-c2ccc(OCc3ccccc3)cc2O)cc1 ?
Mtb hypoxia inh: 0.3; DUSP3 inh: 11.6; SSB-PriA inh: -2.0; PfHsp40 rescue: 115.2*; Sa RN4220 lethal: 1.8; Sa ugtP lethal: 8.0

What do the screens show for `O=c1[nH]c(=O)n(C2OC(CO)C(O)C2O)cc1F` (stereo unspecified)?
SSB-PriA inh: -13.2; PfHsp40 rescue: 203.0*

Results for CN1CCN(c2oc(COc3ccc(-c4ccccc4)cc3)nc2C#N)CC1 ?
Mtb hypoxia inh: 21.1; DUSP3 inh: 9.9; SSB-PriA inh: 59.9*; PfHsp40 rescue: 0.6; Sa RN4220 lethal: -5.0; Sa ugtP lethal: 0.5

What do the screens show for `CN1c2ccsc2C(=NNc2ccc(F)cc2)CS1(=O)=O`?
Mtb hypoxia inh: -2.7; SSB-PriA inh: -9.1; Sa RN4220 lethal: 82.7; Sa ugtP lethal: 99.8*

How did CCc1[nH]nc(C(=O)N2CCCC(C(=O)c3cccc(C(F)(F)F)c3)C2)c1C (stereo unspecified) do in these assays?
Mtb hypoxia inh: -8.3; DUSP3 inh: 52.5*; SSB-PriA inh: -10.3; PfHsp40 rescue: -1.2; Sa RN4220 lethal: 0.5; Sa ugtP lethal: -0.8

What do the screens show for `CS(=O)(=O)c1ccccc1C(=O)Nc1c2c(nn1-c1ccccc1)CCC2`?
SSB-PriA inh: -10.0

How did COc1ccc([C@@H]2CC(c3cccs3)=NN2C(=O)CSc2nncn2C)cc1 do in these assays?
SSB-PriA inh: -10.0

Results for CCN(CC)c1ccc(/C=C2\C(=O)N(c3nnc(C)c(=O)[nH]3)N=C2C)cc1 ?
Mtb hypoxia inh: 14.2; DUSP3 inh: 9.0; SSB-PriA inh: 78.2*; PfHsp40 rescue: 2.1; Sa RN4220 lethal: 8.9; Sa ugtP lethal: 5.4

Results for COC(=O)c1ccc(CSc2ccc(NC(=O)c3ccccc3)nn2)o1 ?
SSB-PriA inh: -8.0

Results for Cc1c(C(=O)Nc2ccc3c(c2)OCCO3)sc2nc(-c3ccccc3)cn12 ?
Mtb hypoxia inh: 8.8; DUSP3 inh: 47.4; SSB-PriA inh: 27.8; PfHsp40 rescue: 144.9*; Sa RN4220 lethal: 15.3; Sa ugtP lethal: -7.1

Results for COc1ccccc1C(=O)NC(=Cc1ccccc1)C(=O)Nc1ccc(C(=O)O)cc1 ?
Mtb hypoxia inh: 2.9; Sa RN4220 lethal: 3.6; Sa ugtP lethal: 1.5

What do the screens show for `CC(C)(C)n1nc(-c2ccc(Cl)cc2)c2c(N)ncnc21`?
Mtb hypoxia inh: 1.5; DUSP3 inh: 45.2; SSB-PriA inh: -15.3; PfHsp40 rescue: 310.7*; Sa RN4220 lethal: -2.2; Sa ugtP lethal: 3.8

Results for O=Cc1c(N2CCSCC2)nc2ccccn2c1=O ?
Mtb hypoxia inh: 40.2*; DUSP3 inh: 25.0; SSB-PriA inh: 0.8; PfHsp40 rescue: -0.9; Sa RN4220 lethal: 0.3; Sa ugtP lethal: 1.5

Results for Cc1ccc2cc(CN(Cc3cccs3)Cc3nnnn3CC3CCCO3)c(=O)[nH]c2c1C (stereo unspecified) ?
Mtb hypoxia inh: -7.3; DUSP3 inh: 14.2; SSB-PriA inh: 6.2; PfHsp40 rescue: 73.0*; Sa RN4220 lethal: 2.5; Sa ugtP lethal: -9.4

What do the screens show for `O=C(CN1CCC(n2nnc3cc(F)ccc32)CC1)NC1CC1`?
Mtb hypoxia inh: 8.7; DUSP3 inh: 4.9; SSB-PriA inh: 14.0; PfHsp40 rescue: -0.8; Sa RN4220 lethal: 4.8; Sa ugtP lethal: 11.6

Results for Cc1ccc(NC(=O)C2C3C=CC4(O3)C2C(=O)N(CCCN2CCCC2)C4C(=O)NC2CCCCC2)cc1Cl (stereo unspecified) ?
Mtb hypoxia inh: 4.2; DUSP3 inh: 52.9*; SSB-PriA inh: -15.8; PfHsp40 rescue: 0.7; Sa RN4220 lethal: 0.3; Sa ugtP lethal: 1.6

What do the screens show for `Cc1cc(NC(=O)Cn2cnc3c(cnn3CCO)c2=O)no1`?
SSB-PriA inh: -5.0

What do the screens show for `O=C(CSc1nc2ccccc2c(=O)n1Cc1ccccc1)Nc1ccc(Br)cc1C(=O)O`?
Mtb hypoxia inh: -2.3; DUSP3 inh: 20.6; SSB-PriA inh: -5.9; PfHsp40 rescue: 1.3; Sa RN4220 lethal: 76.2; Sa ugtP lethal: 99.3*
